Assay results published in PubChem BioAssay (NCI).
Compounds without any hit were thinned out: in the full panel of roughly 79,000, 15% have a hit. Active and inactive are the calls of the source. No stated cut-off is given here; in the data, active means growth inhibition above about 70%; inactive means the rest.

Key:
[1] = NCI Yeast Anticancer Drug Screen. Data for the rad52 strain (AID 147);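 further: 0% = growth of vehicle-treated control cultures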; settings: S. cerevisiae rad52 mutant growth inhibition, active compounds read high
How it was run: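 Here a repair-compromised yeast strain receives each compound; its growth is then quantified and normalised to vehicle-only controls.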

[2] = NCI Yeast Anticancer Drug Screen. Data for the wt1 strain (AID 149);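 further: 0% = growth of vehicle-treated wt1 cultures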; settings: S. cerevisiae wt1 strain (SPY 50644) growth inhibition, active compounds read high
How it was run: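 The wt1 strain was treated with compounds, and growth was compared with vehicle-treated cultures to give inhibition.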

[3] = NCI Yeast Anticancer Drug Screen. Data for the rad50EPP+ strain (AID 151);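 further: 0% = growth of vehicle-treated control cultures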; settings: S. cerevisiae rad50 mutant strain, active compounds read high
How it was run: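 Read-out is yeast growth inhibition relative to vehicle; cells used were the rad50EPP+ strain.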

[4] = NCI Yeast Anticancer Drug Screen. Data for the mgt1 strain (AID 153); settings: S. cerevisiae mgt1 mutant growth inhibition, active compounds read high
How it was run: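 Measured: inhibition of mgt1 yeast growth by compound, normalized to vehicle-treated cultures.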

[5] = NCI Yeast Anticancer Drug Screen. Data for the rad50 strain (AID 155);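 further: 0% = growth of vehicle-only cultures of the same strain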; settings: S. cerevisiae rad50 strain growth inhibition, active compounds read high
How it was run: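 Cells are treated with compound, grown, and their growth is then scored against vehicle-only cultures of the same repair-deficient yeast strain.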

[6] = NCI Yeast Anticancer Drug Screen. Data for the mec2-1 strain (AID 157); settings: S. cerevisiae mec2-1 strain, active compounds read high
How it was run: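 Using mec2-1 yeast: add compound, measure growth, express inhibition versus vehicle-treated cultures.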

[7] = NCI Yeast Anticancer Drug Screen. Data for the rad14 strain (AID 159);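 further: 0% = growth of vehicle-treated control cultures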; settings: S. cerevisiae rad14 strain growth inhibition, active compounds read high
How it was run: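 Readout: yeast growth inhibition, referenced to vehicle-only cultures. Strain bears a defined alteration in DNA damage repair.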

[8] = NCI Yeast Anticancer Drug Screen. Data for the sgs1 mgt1 strain (AID 161);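 further: 0% = growth of cultures given vehicle only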; settings: S. cerevisiae sgs1 mgt1 strain, active compounds read high
How it was run: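 Yeast cells carrying a defined DNA-repair defect were exposed to test compounds. Growth inhibition was measured relative to vehicle-treated controls.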

[9] = NCI Yeast Anticancer Drug Screen. Data for the CLN2oe strain (AID 163);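 further: 0% = growth of vehicle-only control cultures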; settings: S. cerevisiae CLN2oe strain, active compounds read high
How it was run: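 Whole-cell yeast growth assay. A strain engineered for altered cell-cycle control received compound, and inhibition relative to vehicle-treated cultures was recorded.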

[10] = NCI Yeast Anticancer Drug Screen. Data for the cln2 rad14 strain (AID 165);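 further: 0% = growth equal to vehicle treated cultures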; settings: S. cerevisiae cln2 rad14 strain, active compounds read high
How it was run: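 Yeast strain cln2 rad14, bearing defects in cell cycle control and DNA repair, serves as the test system; values reflect growth inhibition compared with vehicle.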

[11] = NCI Yeast Anticancer Drug Screen. Data for the wt2 strain (AID 169);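 further: 0% = growth of vehicle-treated yeast cultures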; settings: S. cerevisiae wt2 strain growth inhibition, active compounds read high
How it was run: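 Treated yeast vs. vehicle-treated yeast: growth inhibition determined.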

[12] = NCI Yeast Anticancer Drug Screen. Data for the mlh1 strain (AID 171);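 further: 0% = growth of vehicle-treated control cultures of the same strain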; settings: S. cerevisiae mlh1 strain growth inhibition, active compounds read high
How it was run: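 A yeast strain with a defined genetic lesion serves as the test organism. Cultures receive compound or vehicle, and growth is measured.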

[13] = NCI Yeast Anticancer Drug Screen. Data for the sgs1 strain (AID 173);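 further: 0% = growth of vehicle-only control cultures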; settings: S. cerevisiae sgs1 mutant, active compounds read high
How it was run: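 A genetically defined yeast mutant is incubated with the test compound, and its growth is compared to that of the same strain given vehicle.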

[14] = NCI Yeast Anticancer Drug Screen. Data for the mlh1 rad18 strain (AID 175); settings: S. cerevisiae mlh1 rad18 strain growth inhibition, active compounds read high
How it was run: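 Steps: expose repair-defective yeast to compound; measure growth; express inhibition against vehicle-treated controls.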

[15] = NCI Yeast Anticancer Drug Screen. Data for the rad18 strain (AID 177); settings: S. cerevisiae rad18 mutant growth inhibition, active compounds read high
How it was run: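 Measured value is growth inhibition of a yeast strain bearing a DNA repair alteration, referenced to vehicle-treated cells.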

[16] = at 5.0 µM (retest, dose inferred, filed as 0.5)
[17] = at 50.0 µM (retest, dose inferred, filed as 5.0)

Measured: growth inhibition

CC[C@@]1(O)C(=O)OCc2c1cc1n(c2=O)Cc2cc3ccccc3nc2-1
inactive: [2]; at 1.2 µM 2% | [2]; at 3.7 µM 39% | [4]; at 1.2 µM 0% | [4]; at 3.7 µM 6% | [6]; at 1.2 µM 47% | [7]; at 1.2 µM 21% | [7]; at 3.7 µM 55% | [8]; [16] 53% | [9]; at 1.2 µM 8% | [9]; at 3.7 µM 55% | [10]; [16] 14% | [10]; at 50.0 µM 58% | [11]; at 1.2 µM 17% | [11]; at 3.7 µM 57% | [12]; at 1.2 µM -2% | [12]; at 3.7 µM 35% | [13]; at 1.2 µM 29% | [14]; [16] 39% | [15]; at 1.2 µM -6% | [15]; at 3.7 µM 20%
active: [1]; at 1.2 µM 97% | [1]; at 3.7 µM 98% | [1]; at 11.0 µM 98% | [1]; at 33.0 µM 97% | [1]; at 100.0 µM 95% | [2]; at 11.0 µM 90% | [2]; at 33.0 µM 94% | [2]; at 100.0 µM 95% | [3]; at 1.2 µM 89% | [3]; at 3.7 µM 95% | [3]; at 11.0 µM 97% | [3]; at 33.0 µM 97% | [3]; at 100.0 µM 96% | [4]; at 11.0 µM 79% | [4]; at 33.0 µM 91% | [4]; at 100.0 µM 92% | [5]; at 1.2 µM 97% | [5]; at 3.7 µM 97% | [5]; [16] 97% | [5]; at 11.0 µM 96% | [5]; at 33.0 µM 96% | [5]; [17] 97% | [5]; at 50.0 µM 86.9% | [5]; at 100.0 µM 95% | [6]; at 3.7 µM 95% | [6]; [16] 73% | [6]; at 11.0 µM 97% | [6]; at 33.0 µM 98% | [6]; [17] 98% | [6]; at 50.0 µM 88.2% | [6]; at 100.0 µM 97% | [7]; at 11.0 µM 89% | [7]; at 33.0 µM 97% | [7]; at 100.0 µM 96% | [8]; [17] 95% | [8]; at 50.0 µM 81.7% | [9]; at 11.0 µM 89% | [9]; at 33.0 µM 93% | [9]; at 100.0 µM 91% | [10]; [17] 89% | [11]; at 11.0 µM 92% | [11]; at 33.0 µM 97% | [11]; at 100.0 µM 96% | [12]; at 11.0 µM 84% | [12]; at 33.0 µM 93% | [12]; at 100.0 µM 93% | [13]; at 3.7 µM 82% | [13]; at 11.0 µM 95% | [13]; at 33.0 µM 96% | [13]; at 100.0 µM 95% | [14]; [17] 93% | [14]; at 50.0 µM 81.7% | [15]; at 11.0 µM 89% | [15]; at 33.0 µM 93% | [15]; at 100.0 µM 94%
